Compounds with a hit are over-represented: about 1.7% of the library has one in this group of screens.
PTHR1 ag – PTHR1 (human) receptor agonism; 410,000 compounds, 0.075% hits; Q03431; Potency, µM (doses to about 115 µM), inactives show at the top dose activation, most hits filed as activators; HEK293 GP2 PTHR1 cells, GloSensor cAMP luminescence, 1 h; AID 743266; note: potency is the fitted concentration of half-maximal effect; nearly all actives have a fitted effect of over 55% in size
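HEK-293-derived GP2 cells expressing PTHR1 and a GloSensor cAMP reporter, 3,000/well, plated overnight, given luciferin plus IBMX (each 0.5 mM as added) for 1 h at 37 °C, then compound for 1 h at 37 °C. Luminescence was read after 15 min at room temperature.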
IDH1 R132H inh – human IDH1 R132H inhibition; Potency, µM (doses to about 76.6 µM), for inactives: at the highest dose activity change, negative = inhibition, actives largely listed as inhibitors; IDH1-R132H enzyme, NADPH consumption, diaphorase/resazurin fluorescence; 390,000 compounds, 0.093% hits; AID 602179; note: potency is the fitted concentration of half-maximal effect; % is set by controls: 0 for no effect and ±100 for the full control effect; nearly all actives have a fitted effect of over 65% in size
Target sequence (O75874 whole entry R132H, stated change not applied): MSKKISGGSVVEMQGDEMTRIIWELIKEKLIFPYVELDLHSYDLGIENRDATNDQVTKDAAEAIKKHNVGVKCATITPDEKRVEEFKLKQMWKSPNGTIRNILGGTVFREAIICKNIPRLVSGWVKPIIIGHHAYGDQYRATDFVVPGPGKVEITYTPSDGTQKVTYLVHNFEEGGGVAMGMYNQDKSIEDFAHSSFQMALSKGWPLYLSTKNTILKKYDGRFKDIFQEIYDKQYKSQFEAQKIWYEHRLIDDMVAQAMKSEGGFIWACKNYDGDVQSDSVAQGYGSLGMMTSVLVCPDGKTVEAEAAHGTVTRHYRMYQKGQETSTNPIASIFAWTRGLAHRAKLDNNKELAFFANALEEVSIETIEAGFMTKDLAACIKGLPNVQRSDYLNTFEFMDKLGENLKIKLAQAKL
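IDH1-R132H (0.5 ug/mL dispensed) in pH 7.5 Tris buffer was preincubated 30 min with compound, then given a substrate mix of 0.016 mM NADPH and 2 mM alpha-KG for 80 min at room temperature; remaining NADPH was read by diaphorase/resazurin fluorescence.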
GLP-1R agonist – agonists of human GLP-1 receptor; HEK293 GLP-1R CRE-luciferase, luminescence, 4-6 h; cells express a hypersensitive GLP-1R form; AID 624172; 380,000 compounds, 0.007% hits; Potency, µM (top dose mostly 45.6 µM), without a hit: at the top dose activation, actives largely listed as activators; P43220; note: potency is the fitted concentration of half-maximal effect; % of control where 0% means no effect
GLP1R cytotox – cytotoxic in the GLP-1 receptor inverse agonist counter-screen. HEK293 cAMP-luciferase reporter cells, luminescence, 24 h. Potency, µM (series often up to 38.3 µM), inactives show at the highest dose activity change, negative = inhibition, hits mostly inhibitors. 410,000 compounds, 0.13% hits;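 note: loss of luciferase light is scored as toxicity; potency is the fitted concentration of half-maximal effect; % is set by controls: 0 for no effect and ±100 for the full control effect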
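Seeding density was 200 cells/uL; after overnight-length (12 h) culture, 23 nL compounds went on for 24 h at 37 °C. Readout used a luciferase detection reagent, luminescence taken after 12 min at room temperature.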
GLP-1R inv ag – acts as inverse agonist at human GLP-1 receptor; P43220; HEK293 GLP-1R CRE-luciferase, luminescence, 24 h; GLP-1R form is constitutively active; Potency, µM (doses to about 38.3 µM), for inactives: at the top dose activity change, negative = inhibition, hits mostly inhibitors; 410,000 compounds, 1.6% hits; note: potency is the fitted concentration of half-maximal effect; % is set by controls: 0 for no effect and ±100 for the full control effect; nearly all actives have a fitted effect of over 55% in size
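HEK293 cells stably co-expressing constitutively active GLP-1R and a cAMP-responsive luciferase reporter were seeded in DMEM with 10% Nu serum, given compounds after 12 h, and incubated 24 h at 37 deg C. Luminescence was then read.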
LDHA inh – inhibitors of human lactate dehydrogenase A; AID 1347041; activity change, % (values are at about 110 or 230 µM); purified LDHA, NADH/diaphorase-resazurin fluorescence; stronger effect = lower value; P00338; 480,000 compounds, 0.15% hits; in the data active = activity change below about -30%; inconclusive = mostly about -25% to -30%;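 note: plate controls were DMSO wells for no effect and wells without enzyme for full effect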
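LDH5 2 nM; NADH 0.06 mM, pyruvate 0.2 mM; 200 mM Tris pH 7.4, EDTA, Tween-20; 5 min RT. Detection: diaphorase 0.133 mg/mL + resazurin 37 µM, fluorescence ex540/em590 at 0 and 20 min; normalized to enzyme-free and DMSO wells.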
* = called active by the depositor; i = inactive; ? = inconclusive; nt = no result given; [ ] = dose if it differs, or a comment. Unless noted, calls come from the whole dose curve; as a rule, active = well fitted curve in the direction sought with a large enough effect; inconclusive = small, poorly fitted or top-dose-only effect, or another doubt; inactive = no such curve, though single readings can be large; an effect the other way counts as inactive or inconclusive.

SMILES | PTHR1 ag | IDH1 R132H inh | GLP-1R agonist | GLP1R cytotox | GLP-1R inv ag | LDHA inh
CN(Cc1ccccc1)C(=O)CSc1nnc(-c2cccc(Cl)c2)o1 | -18% | nt | nt | 5% | 10µM* | 2
CCOc1c(Br)cc(CNC2CCCCCCC2)cc1OC | 21% | -9% | -1% | 2% | 3.2µM* | -7
CN1C(=O)/C(=C2/C=Cc3ccccc3N2CCCS(=O)(=O)O)SC1=S | i | 5% | -5% | 8.9µM* | -2% | 6
CN1CCN(C(CNS(=O)(=O)c2ccc([N+](=O)[O-])cc2)c2ccc(F)cc2)CC1 (stereo unspecified) | i | 4% | -12% | -1% | 11µM* | 8
CC1CCN(C(=O)c2cc3c(ccc4ccccc43)o2)CC1 | -33% | 7% | -1% | 25% | 10µM* | 2
Cc1ccc(C2CC(c3ccc(Br)cc3)=NN2C(=O)CSC2=NN3CCCC(=O)N=C3S2)cc1 (stereo unspecified) | -42% | 6% | -1% | -17% | 4.5µM* | -1
CCCc1ccc(-c2cc(C(=O)NCCc3ccc(S(N)(=O)=O)cc3)c3ccccc3n2)cc1 | i | 0% | 1% | -15% | -3% | -15
C=C(C1=CCN(S(=O)(=O)C(C)(C)C)[C@@H]1CCO)c1ccccc1 | -14% | 21% | -1% | 2% | 7.9µM* | 3
COc1ccc2nc(N3C(=O)CNC3=S)sc2c1 | -15% | -6% | 0% | 7.9µM* | ? | -5
O=C(c1ccc(NS(=O)(=O)c2ccc(F)cc2)cc1)N1CCN(c2ccccc2O)CC1 | -4% | 6% | 9% | -5% | 7% | 1
Cc1ccc(OCCn2c(C3CC(=O)N(Cc4ccc(F)cc4)C3)nc3ccccc32)c(C)c1 (stereo unspecified) | -35% | 4% | nt | ? | ? | 8
Cc1cccc(-n2nnnc2SCC(=O)N(C)c2ccccc2C(=O)NCc2ccco2)c1C | nt | nt | nt | nt | nt | 4
O=C(C[C@H]1C(=O)N(c2ccc(Br)cc2)C[C@@H]1Cc1ccccc1)Nc1ccccc1 | -11% | 17% | -5% | -14% | ? | 0
Cc1c(Cl)cccc1NC(=O)CSC1=NS(=O)(=O)c2ccccc2N1Cc1ccccc1 | nt | nt | nt | nt | nt | 12
CCN(Cc1ccccc1)C(=O)c1cc2ccc(OC)cc2[nH]1 | nt | nt | nt | nt | nt | 10
Cc1ncoc1C(=O)N1CCc2c([nH]c3ccccc23)C1C(C)(C)C (stereo unspecified) | -12% | 4% | 2% | 2% | -27% | -1
Cc1cc(=O)oc2cc(OC(C)C(=O)NC3CC(C)(C)NC(C)(C)C3)ccc12 (stereo unspecified) | nt | nt | nt | nt | nt | -4
O=S(=O)(c1ccc(Cl)c(NC(=S)Nc2ccccc2N2CCOCC2)c1)N1CCOCC1 | i | -7% | 4% | 19% | 10% | -7
CC(C)(C)OC(=O)N(CCc1ccccc1)Cc1ccccc1OCc1cccc(NC(=O)C2CCC2)c1 | -39% | 1%[38.3 µM] | 1% | -5% | 8.9µM* | 0
CC1C(=O)N(Cc2cn(Cc3ccco3)nn2)CCS(=O)(=O)N1Cc1ccc(-c2ccc(Cl)cc2)cc1 (stereo unspecified) | -45% | -19% | -2% | -20% | 11µM* | -5
COc1ccccc1C(CNC(=O)CCNS(=O)(=O)c1ccc(Br)cc1)N1CCCC1 (stereo unspecified) | -1% | 5% | 8% | -14% | 10µM* | -5
Cc1cccc(C(=O)NCCn2c(C)cc3ccccc32)c1 | nt | nt | nt | nt | nt | -2
Cc1ccc(Nc2c(-c3ccc(N4CCOCC4)cc3)nc3ncccn23)c(C)c1 | i | -4% | 8% | 88% | -6% | -2
Cc1ccc(C(=O)/C=C/c2ccc(O)cc2)cc1C | nt | nt | nt | nt | nt | 0
Cc1nc2ccc(C(=O)NCC3CN(CC(C)C)CCO3)cc2nc1C (stereo unspecified) | nt | nt | nt | nt | nt | 4
SMILES | PTHR1 ag | IDH1 R132H inh | GLP-1R agonist | GLP1R cytotox | GLP-1R inv ag | LDHA inh
COc1ccccc1/C=C/CN1CCCC(CO)(Cc2cccc(Cl)c2)C1 (stereo unspecified) | -15% | 2% | 13% | ? | 11µM* | -3
COc1cccc(OC)c1-c1nn2c(-c3n[nH]c4c3CCC4)nnc2s1 | nt | nt | nt | nt | nt | 3
C=CCNC(=O)c1onc(CSc2ccc(Cl)cc2)c1C(=O)NCC=C | i | 7% | 32% | ? | 13µM* | -1
CC1C/C(=C/c2cccn2C)C(=O)/C(=C/c2cccn2C)C1 (stereo unspecified) | i | 7% | 5% | 93% | 13µM* | 5
COc1ccc(S(=O)(=O)n2ccc(C(C)Oc3ccc(-c4ccccc4)c(F)c3)n2)cc1 (stereo unspecified) | -18% | 9% | 4% | 0% | 8.9µM* | 6
Cc1[nH]c2ccccc2c1C(c1cccc(F)c1)c1c(C)[nH]c2ccccc12 | nt | nt | nt | nt | nt | 0
CSc1ccc(CN(C)CC(=O)Nc2c(F)cccc2F)cc1 | -24% | 7% | 8% | 22% | -27% | -33*
NC(=S)N=Nc1c(O)n(Cc2ccc(Br)cc2)c2ccccc12 | i | 4% | 9% | 2.5µM* | 2.5µM* | 14
O=S(=O)(Nc1ccc(Cc2ccncc2)cc1)c1ccc(Cl)c(Cl)c1 | -23%[57.5 µM] | 0% | 1% | 10µM* | -1% | 15
O=S(=O)(c1ccc2oc(Nc3cc(F)cc(F)c3)nc2c1)N1CCCCC1 | nt | nt | nt | nt | nt | 4
COc1ccc(CCNCC(=O)Nc2ccc(C)c(Br)c2)cc1OC | -16% | 7% | -3% | -10% | 11µM* | -7
Cc1cc(NC(=O)CSc2nc3c(sc4ccccc43)c(=O)n2CCCN2CCOCC2)n[nH]1 | i | -2% | 19% | 5µM* | 0% | -8
CC[C@]12c3[nH]c4ccc(Cl)cc4c3CCN1C(=O)[C@@H](CC(=O)NCc1cccc(C(F)(F)F)c1)C[C@@H]2C(=O)N1CCN(C(=O)c2ccco2)CC1 | -5% | -16% | -1% | ? | 10µM* | 1
O=C(c1ccc(-c2ccccc2Cl)o1)N1CCCCCCC1 | -22% | 0% | ? | -16% | 5.6µM* | 6
O=C1C(Cl)=C(Nc2ccccc2)C(=O)c2ccccc21 | -30% | -4% | 1% | ? | -22% | 19
CCN1CCN(c2ccc(S(=O)(=O)N3CCCCC3)cc2NC(=O)/C=C/c2ccc(OC(F)F)cc2)CC1 | -21% | -4% | -1% | ? | 7.1µM* | -4
COc1cc(/C=N\NC(=O)CC#N)ccc1OC/C=C/c1ccccc1 | i | -1% | -4% | -4% | 13µM* | 1
CCOC(=O)N1CCC(N(CCN(C)C)C(=S)Nc2cccc(C)c2)CC1 | i | 2% | -3% | -14% | 1% | -5
CC(/C=C/c1ccccc1)=N\NC(N)=S | -12% | 0% | 2% | ? | 2.5µM* | -5
COc1cccc([C@@H]2Oc3ccc(Br)cc3C(=O)[C@H]2OC(=O)NC2CCCC2)c1 | -14% | -7%[38.3 µM] | -3% | 0% | 11µM* | -6

Bioassay records as filed in PubChem BioAssay.
